Data taken from the supplement of paper PMC10981050.
Where a name gives a salt, the structure may show the parent alone.

Tested on: K562
Experiment: cell viability relative to vehicle control; higher = less cytotoxic
Settings: 10 µM; SRSF2 genotype: SRSF2 wt/wt
How it was run: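 Four leukaemia lines, as CRISPR-edited mutant clones and isogenic wild-type clones, were tested against Selleck bioactive, kinase and epigenetic probe libraries after removal of identity-inconsistent compounds. Cells were exposed to a single 10 µM dose for 48 h, and CellTiter-Glo luminescence was then read. Viability was calculated relative to the on-plate vehicle control.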

SMILES	cell viability [%]
Oc1ccc(OCc2ccccc2)cc1 [Monobenzone (Benoquin)]	83.9
CNCCCC12CCC(c3ccccc31)c1ccccc12 [Maprotiline hydrochloride]	71.2
O=C(O)[C@H]1O[C@@H](Oc2cc3oc(-c4ccc(O)cc4)cc(=O)c3c(O)c2O)[C@H](O)[C@@H](O)[C@@H]1O [Scutellarin]	96
Cn1nnc(-c2ccc(-c3ccc(N4C[C@H](COP(=O)(O)O)OC4=O)cc3F)cn2)n1 [Tedizolid Phosphate]	84.9
Cc1onc(-c2c(F)cccc2Cl)c1C(=O)N[C@@H]1C(=O)N2[C@@H]1SC(C)(C)[C@@H]2C(=O)O [Flucloxacillin sodium]	94.3
CC(=O)Nc1ccccc1 [Acetanilide (Antifebrin)]	101
CCOC(=O)c1c(C)n(C)c2ccc(O)cc12 [Mecarbinate]	99.8
CC#CC(=O)N1CCC[C@H]1c1nc(-c2ccc(C(=O)Nc3ccccn3)cc2)c2c(N)nccn12 [Acalabrutinib (ACP-196)]	94.1
CN/C(=N\CCSCc1nc[nH]c1C)NC#N [Cimetidine (Tagamet)]	98.8
CCCC1O[C@@H]2C[C@H]3[C@@H]4CCC5=CC(=O)C=C[C@]5(C)[C@H]4[C@@H](O)C[C@]3(C)[C@]2(C(=O)CO)O1 (some centres undefined) [Budesonide]	83.7
CO/N=C1\C[C@]2(C[C@@H]3C[C@@H](C/C=C(\C)C[C@@H](C)/C=C/C=C4\CO[C@@H]5[C@H](O)C(C)=C[C@@H](C(=O)O3)[C@]45O)O2)O[C@H](/C(C)=C/C(C)C)[C@H]1C [Moxidectin]	66.4
CCOc1ccc2ccccc2c1C(=O)N[C@@H]1C(=O)N2[C@@H]1SC(C)(C)[C@@H]2C(=O)O [Nafcillin Sodium]	101
C[C@@H](O)[C@H]1C(=O)N2C(C(=O)O)=C(S[C@@H]3CN[C@H](CNS(N)(=O)=O)C3)[C@H](C)[C@H]12 [Doripenem Hydrate]	94.1
NC(=O)c1ccc(-c2nc(-c3ccc4c(c3)OCCO4)c(-c3ccccn3)[nH]2)cc1	92.9
O=C1CCc2c(ccc3ccccc23)O1 [Splitomicin]	95.4
Cc1nc(-c2cn3c(n2)-c2ccc(-c4cnn(C(C)(C)C(N)=O)c4)cc2OCC3)n(C(C)C)n1	72.8
CN(CCOc1ccc(NS(C)(=O)=O)cc1)CCc1ccc(NS(C)(=O)=O)cc1 [Dofetilide (Tikosyn)]	101
COC1CCN(C(=O)c2cc(Cc3n[nH]c(=O)c4ccccc34)ccc2F)CC1	86
Cc1[nH]c(=O)c(C#N)cc1-c1ccncc1 [Milrinone (Primacor)]	94.1
CC(C)C[C@H](NC(=O)[C@@H](NC(=O)c1cccc(-c2ccccc2)n1)[C@@H](C)O)B(O)O	3.78

SMILES	cell viability [%]
CC(C)(C#N)c1cc(Cn2cncn2)cc(C(C)(C)C#N)c1 [Anastrozole]	107
CC(ONC(=O)c1cc(C(F)(F)F)cc(C(F)(F)F)c1)C(=O)Nc1ccc(Cl)cc1 (centres undefined)	78.8
CS(=O)(=O)Nc1cc2occ(NC=O)c(=O)c2cc1Oc1ccccc1 [Iguratimod]	110
CC1(C)CC[C@]2(C(=O)O)[C@H](O)C[C@]3(C)C(=CC[C@@H]4[C@@]5(C)CC[C@H](O)[C@@](C)(C=O)[C@@H]5CC[C@]43C)[C@@H]2C1 [Quillaic acid]	82.9
C[C@@H]1O[C@@H](O[C@H]2[C@H](O[C@H]3CC[C@@]4(C)[C@@H](CC[C@]5(C)[C@@H]4CC=C4[C@@H]6CC(C)(C)CC[C@]6(C(=O)O)CC[C@]45C)[C@]3(C)CO)OC[C@H](O[C@@H]3O[C@H](CO)[C@@H](O)[C@H](O)[C@H]3O)[C@@H]2O)[C@H](O)[C@H](O)[C@H]1O [Pulsatilla saponin D]	0.55
C=C1CCC[C@]2(C)C=C3OC(=O)C(C)=C3C[C@@H]12 [Atractylenolide I]	106
C#CCN[C@@H]1CCc2ccccc21 [Rasagiline mesylate]	101
CN1CC[C@H](c2c(O)cc(O)c3c(=O)cc(-c4ccccc4Cl)oc23)[C@H](O)C1 [Flavopiridol (Alvocidib)]	8.24
O=C(O)[C@H]1CSC(c2nc3ccc(O)cc3s2)=N1 [D-Luciferin]	92.3
CCCCCCOC(=O)c1cc(=O)c(O)c2c(O)c(O)c(OC)cc2c1	46.8
CC1(C)OC(=O)C=C[C@]2(C)[C@H]3CC[C@@]4(C)[C@H](c5ccoc5)OC(=O)[C@H]5O[C@]54[C@]3(C)C(=O)C[C@@H]12 [Obacunone]	95.4
Cc1cc(/N=N/c2ccc(S(=O)(=O)Nc3ccccn3)cc2)c(N)cc1O	79.7
CC(C)OC(=O)CCC/C=C\C[C@@H]1[C@@H](CC[C@@H](O)CCc2ccccc2)[C@H](O)C[C@@H]1O [Latanoprost]	90.1
COc1c(O[C@@H]2O[C@H](CO)[C@@H](O)[C@H](O)[C@H]2O)cc2occ(-c3ccc(O)cc3)c(=O)c2c1O [Tectoridin]	84.8
Cc1ccccc1C(OCCN(C)C)c1ccccc1 (centres undefined) [Orphenadrine citrate (Norflex)]	91.3
CCCCCCCCCCCCCCCC(=O)O[C@@H]1[C@@H](O)[C@@H](O)[C@@H]([C@H](NC(=O)[C@@H]2C[C@@H](CCC)CN2C)[C@H](C)Cl)O[C@@H]1SC [Clindamycin palmitate HCl]	94.8
CN(C)c1ccc(-c2nc3ncc(Cl)c(N4CCN(CC(=O)Nc5nccs5)CC4)c3[nH]2)cc1	95.2
C[C@]12CC[C@@H]3c4ccc(O)cc4CC[C@H]3[C@@H]1CC[C@@H]2O [Estradiol]	93.8
COc1cc(OCc2cccc(-c3ccccc3)c2C)cc(OC)c1CN1CCCC[C@H]1C(=O)O [PD-1/PD-L1 inhibitor 1]	100
